# IL1B secr inh = qHTS for Inhibitors of Inflammasome Signaling: IL-1-beta AlphaLISA Primary Screen; THP-1 LPS/ATP IL-1B secretion, AlphaLISA, 16 h; active compounds read low; activity change, % at 57.5 µM; actives 4.7% (n = 360,000); in the data active means activity change below about -50%; inconclusive means mostly about -30% to -49%
#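 THP-1 cells pretreated 1 hr with compounds (up to 57.5 uM final), then stimulated with LPS (250 ng/mL final) plus ATP (1.25 mM final); secreted IL-1B measured by AlphaLISA after 16 hr, decreased signal indicating inhibition.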
# TDP1 cell noCPT = qHTS for Inhibitors of human tyrosyl-DNA phosphodiesterase 1 (TDP1): qHTS in cells in absence of CPT | DT40 Tdp1-/- hTDP1 cells, no CPT, ATP luminescence, 48 h | AID 686978, 2013 | actives 15% (n = 420,000) | Potency, µM (highest dose often 46.2 µM), for inactives: at the top dose activity change, negative = growth inhibition, most hits filed as inhibitors; further: potency means the concentration at half of the fitted maximal effect; nearly all actives have a fitted effect of over 55% in size
#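 Chicken DT40 Tdp1-/- cells stably complemented with human TDP1 were seeded at 400 cells/well with DMSO in place of 20 nM camptothecin. After compound pinning, cells grew at least 48 hr at 37 °C; viability read by CellTiter-Glo luminescence.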
# HT1080-NT tox = qHTS for induction of synthetic lethality in tumor cells producing 2HG: qHTS for the HT-1080-NT fibrosarcoma cell line. HT-1080-NT fibrosarcoma viability, CellTiter-Glo ATP luminescence, 48 h. Potency, µM (top dose mostly 46.1 µM), inactives show top-dose activity, negative = less viability, hits mostly cytotoxic. actives 1.6% (n = 360,000);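 further: NT is the 2HG producing partner of a matched IDH1 knockdown line; potency means the concentration at half of the fitted maximal effect; 0% = DMSO-treated cells and -100% = media-only wells without cells; nearly all actives have a fitted effect of over 55% in size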
#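 HT-1080-NT; 750 cells/well; 5% FBS RPMI; 48 h compound, 37 degrees C; CellTiter-Glo luminescence; curve fitting and curve-class assignment.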
# HT1080 IDH1KD tx = qHTS for induction of synthetic lethality in tumor cells producing 2HG: qHTS for the HT-1080-IDH1KD cell line; Potency, µM (series often up to 46.1 µM), inactives show at the top dose activity, negative = toxicity, actives largely listed as cytotoxic; AID 686971, 2013; actives 2% (n = 360,000); HT-1080 IDH1 knockdown viability, ATP luminescence, 48 h;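 further: potency means the concentration at half of the fitted maximal effect; 0% = DMSO wells and -100% = cell-free medium wells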
#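 Viability of IDH1-knockdown HT-1080 fibrosarcoma cells was assessed by CellTiter-Glo after 48 h at 37 °C with titrated compound; concentration-effect curves were classified by fit quality and response size.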
# DT40 TDP1 CPT = qHTS for Inhibitors of human tyrosyl-DNA phosphodiesterase 1 (TDP1): qHTS in cells in presence of CPT | actives 12% (n = 420,000) | chicken DT40 Tdp1-/-;hTDP1 cells + 20 nM CPT, ATP luminescence, 48 h | Potency, µM (top dose mostly 46.2 µM), without a hit: at the highest dose activity change, negative = growth inhibition, actives largely listed as inhibitors; further: potency means the concentration at half of the fitted maximal effect; nearly all actives have a fitted effect of over 55% in size
#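 Chicken DT40 Tdp1-/- cells stably complemented with human TDP1 were seeded at 400 cells/well in medium containing 20 nM camptothecin, exposed to pin-transferred compounds, and grown at 37 °C for at least 48 hr. Viability was read as ATP luminescence.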
# An asterisk follows results filed as active; ? = inconclusive; / = no result given; [ ] = remark or other dose. The list is not random: actives were taken first. Their share in the collection is about 19%. Unless noted, the call rests on the fitted dose curve; in most records, active means well fitted curve in the direction sought with a large enough effect; inconclusive means small, poorly fitted or top-dose-only effect, or another doubt; inactive means no such curve, though single readings can be large; an effect the other way counts as inactive or inconclusive. Unless noted, on the % scale 0 is the no-effect control and ±100 the full control effect.
SMILES,IL1B secr inh,TDP1 cell noCPT,HT1080-NT tox,HT1080 IDH1KD tx,DT40 TDP1 CPT
CCOC(=O)c1ccc(N/C=C/C(=O)c2ccc(OC)c(OC)c2)cc1,-21,?,-19%,?,-18%
COc1cc(/C=N/Nc2ccccn2)ccc1OCC(C)C,-22,10µM*,-13%,-27%,?
CC(OC(=O)c1ccco1)C(=O)Nc1ccc(C(F)(F)F)cc1 (stereo not drawn),-9,26µM*,1%,11%,10µM*
Cc1ccc(NC(=O)CC2Sc3ccc(C(F)(F)F)cc3NC2=O)cc1 (stereo not drawn),/,1%,/,/,-8%
COCCN(CC(=O)NCC1CCCO1)C(=O)CCC(=O)Nc1ccccn1 (stereo not drawn),-9,23µM*,19%,0%,13µM*
COC(=O)CP(=O)(c1ccccc1)c1ccccc1,2,-35%,-2%,-4%,-7%
CNc1nc(-c2ccc(C(=O)N(C)C)cc2)nc2ccccc12,/,-25%,/,/,-13%
O=[N+]([O-])c1cccc(C=NNc2ccc3ccccc3n2)c1O,84,5.8µM*,-28%,?,5.2µM*
Cc1cc(C)c(S(=O)(=O)N2CCCC(C(=O)NC3CC3)C2)c(C)c1 (stereo not drawn),12,-30%,6%,3%,-23%
CCOc1ccc(NC(=O)CNC(=O)c2nn(-c3ccc(OC)cc3)c(=O)c3ccccc23)cc1,91,12µM*,0%,1%,-23%
Cc1ccc(CN2CCN(C(=O)CCC(=O)Nc3nnc(C(C)C)s3)CC2)c(C)c1,-86*,?,-22%,-16%,?
O=C(Nc1cccc2cccnc12)c1csc(COCCO)n1,?,13µM*,-13%,0%,23µM*
CC1(C(=O)NS(=O)(=O)C2CC2)CCN(C(=O)c2cc(F)cc(F)c2)C1 (stereo not drawn),12,8%,23%,4%,6%
CCC(=O)NC(c1ccc(N(C)C)cc1)c1c(O)ccc2ccccc12 (stereo not drawn),-1,?,-4%,-5%,-26%
COc1ccc(CN(C)C(=O)C2CSC3(C)CCC(=O)N23)cc1OC (stereo not drawn),-6,-9%,-5%,16%,-5%
CCSc1cc(C2C(C(=O)OC)=C(C)NC3=C2C(=O)CCC3)c(C)o1 (stereo not drawn),-1,7%,0%,-4%,11%
COc1cc(/C=C/C(=O)OCC(=O)N2CCN(S(=O)(=O)c3ccc(C)cc3C)CC2)cc(Cl)c1OC,1,18µM*,6%,6%,?
CCc1cccc(N2C(=O)CS(=O)(=O)C23C(=O)N(Cc2ccccc2)c2ccc(C)cc23)c1 (stereo not drawn),/,18µM*,/,/,?
N#Cc1cccc(Nc2c3c(nc4ccccc24)CCC3)c1,-59*,?,-27%,?,?
CCC(C)(C)C1CCC2(CC1)NC(=O)N(CC(=O)N(C)Cc1ccc3c(c1)OCCO3)C2=O (stereo not drawn),-17,21µM*,4%,12%,?
O=C(NC1CCN(C(=O)NCc2ccccc2)CC1)c1ccc(F)cc1,18,-12%,11%,15%,-2%
CN(C)CCCNc1cc(N2CCN(C)CC2)ncn1,/,0%,/,/,-1%
CCN(CC(=O)N1CCOCC1)S(=O)(=O)c1cc(Cl)ccc1Cl,12,7%,0%,-3%,-13%
COc1ccccc1C(=O)N1CCOc2ccc(C(C)(O)CCn3cccn3)cc2C1 (stereo not drawn),/,-16%,/,/,-14%
COc1cccc(CNC(=O)Cn2c(=O)cc(C)c3c(C)nn(C)c32)c1OC,/,18µM*,/,/,23µM*
SMILES,IL1B secr inh,TDP1 cell noCPT,HT1080-NT tox,HT1080 IDH1KD tx,DT40 TDP1 CPT
CC1CCCN(C(=O)c2ccc(Br)c(S(=O)(=O)N3CCOCC3)c2)C1 (stereo not drawn),-2,-22%,0%,7%,-16%
COc1ccc(-n2c3c(cc(-c4nc(-c5ccc(C)cc5)cs4)c2=O)C(=O)CC(C)(C)C3)cc1,/,-24%,/,/,-7%
COc1ccc(OC)c(NC(=O)Cn2c(=O)n(Cc3nc(C)no3)c(=O)c3ccccc32)c1,/,3%,/,/,-4%
O=C1C(=C(c2ccccc2)c2ccccc2)Nc2ccccc21,10,15µM*,?,?,13µM*
CCc1ccccc1NC(=O)Cn1nnc(C(=O)OC)c1C(=O)OC,/,38%,/,/,22%
COc1ccc(/C=N/NC(=O)c2cc(-c3ccc4c(c3)OCO4)n[nH]2)cc1OC,?,12µM*,-4%,-2%,18µM*
CCOC(=O)Cc1c(-c2cccc(Cl)c2)nc2c3ccccc3ccn12,3,21µM*,?,?,?
CCCC12CN3CC(CCC)(CN(C1)C3c1ccccc1)C2=O (stereo not drawn),/,?,/,/,4.1µM*
O=C(N/N=C/c1ccccn1)c1ccccc1,73,18µM*,-3%,-23%,?
C/C(=N/NC(=O)Cc1cccs1)c1ccco1,-2,23µM*,13%,14%,?
CCOc1ccccc1NC(=O)N1CCCC(c2nc3c(nnn3Cc3ccc(C)cc3)c(=O)[nH]2)C1 (stereo not drawn),-1,?,-22%,?,29µM*
C[C@@H](CCc1ccc(O)cc1)NCCc1ccc(O)c(O)c1,/,11µM*,/,/,6µM*
Cn1c(=O)n(C)c2cc(CNCc3ccccc3)ccc21,/,-19%,/,/,-2%
COC(=O)c1cc2sc(Cl)cc2n1Cc1nc(-c2ccccc2C)oc1C,/,9%,/,/,7%
O=c1c(-c2ccccc2)nc2cnc(Nc3ccccc3)nc2n1C[C@H]1CCCO1,/,0%,/,/,-20%
